The values that follow come from publication PMC7826789 (International Journal of Molecular Sciences, 2021).

Test systems include PDGFRB; PDPK1; PHKG1; PHKG2; PIK3C2B; PIK3C2G; PIK3CA(C420R); PIK3CA(E542K); PIK3CA(E545A); PIK3CA(E545K); PIK3CA(H1047L); PIK3CA(H1047Y); PIK3CA(I800L); PIK3CA(M1043I); PIK3CA(Q546K); PIK3CA.
What all share (conditions): Compound Concentration (nM):1000
Another experiment has as its system T1, PFCDPK1(P.falciparum).
T1 construct: gene CDPK1

The next experiment concerns T2, PFPK5(P.falciparum).
T2 construct: gene MAL13P1.279

The test system of another experiment is T3, PFTAIRE2.
T3 construct: gene CDK15

A further experiment concerns T4, PFTK1.
T4 construct: gene CDK14
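Also: KINOMEscan scanMAX binding as percent activity remaining versus control; lower means stronger binding.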

On to `CC(C)COC(=O)c1ccc2c(c1)/C(=C/Nc1ccc(S(N)(=O)=O)cc1)C(=O)N2` [GW416981X], for which the “Percent Control” value in the experiment with PDGFRB was 57%; with PDPK1, 55%; with PFCDPK1(P.falciparum) it was 71%; in the experiment on PFPK5(P.falciparum), 100%; in the experiment on PFTAIRE2, 75%; in the experiment with PFTK1, 89%. For the same compound, the “Percent Control” value in the experiment on PHKG1 is 100%; in the experiment on PHKG2, 54%; in the experiment on PIK3C2B it was 100%; with PIK3C2G, 97%; with PIK3CA(C420R), 100%; in the experiment on PIK3CA(E542K), 100%. Besides, the “Percent Control” value is 100% in the experiment on PIK3CA(E545A); 100% in the experiment on PIK3CA(E545K); 100% in the experiment on PIK3CA(H1047L); 100% with PIK3CA(H1047Y); 100% in the experiment with PIK3CA(I800L); 87% in the experiment with PIK3CA(M1043I). Moreover, the “Percent Control” value in the experiment with PIK3CA(Q546K) and in the experiment with PIK3CA was 100% throughout.

Consider `COc1cccc(-n2ncc3c(N/N=C/c4ccncc4)ncnc32)c1` [GW784752X], for which the “Percent Control” value in the experiment on PDGFRB is 60%; with PDPK1, 92%; in the experiment with PFCDPK1(P.falciparum) it was 33%; in the experiment on PFPK5(P.falciparum), 100%; with PFTAIRE2, 74%; in the experiment on PFTK1 it was 95%. In addition, the “Percent Control” value in the experiment with PHKG1 was 37%; in the experiment on PHKG2, 93%; in the experiment on PIK3C2B, 100%; in the experiment on PIK3C2G, 98%; in the experiment on PIK3CA(C420R), 100%; in the experiment on PIK3CA(E542K), 100%. Moreover, the “Percent Control” value was 100% in the experiment with PIK3CA(E545A); 92% in the experiment on PIK3CA(E545K); 100% in the experiment on PIK3CA(H1047L); 100% in the experiment on PIK3CA(H1047Y); 96% in the experiment with PIK3CA(I800L); 100% in the experiment with PIK3CA(M1043I). For the same compound, the “Percent Control” value in the experiment on PIK3CA(Q546K) and in the experiment with PIK3CA was 100% each time.

`NS(=O)(=O)c1ccc(Nc2ncc(-c3ccccc3)o2)cc1` [GW572399X]: the “Percent Control” value in the experiment with PDGFRB is 3.4%; in the experiment on PDPK1, 100%; in the experiment on PFCDPK1(P.falciparum), 27%; with PFPK5(P.falciparum), 100%; in the experiment on PFTAIRE2, 98%; with PFTK1, 100%. The “Percent Control” value with PHKG1, in the experiment with PHKG2, with PIK3C2B, with PIK3C2G, in the experiment on PIK3CA(C420R) and in the experiment on PIK3CA(E542K) was 100% in each case. Moreover, the “Percent Control” value in the experiment with PIK3CA(E545A) is 100%; with PIK3CA(E545K), 100%; in the experiment on PIK3CA(H1047L), 93%; with PIK3CA(H1047Y), 100%; in the experiment with PIK3CA(I800L) it was 100%; with PIK3CA(M1043I), 93%. The “Percent Control” value in the experiment with PIK3CA(Q546K) and with PIK3CA was 100% each time.

Consider `COc1cc2ncn(-c3cc(O[C@H](C)c4ccccc4Cl)c(C(N)=O)s3)c2cc1OC` [GSK237701A], for which the “Percent Control” value in the experiment with PDGFRB was 12%; with PDPK1, 90%; with PFCDPK1(P.falciparum) it was 75%; with PFPK5(P.falciparum), 57%; with PFTAIRE2, 60%; in the experiment on PFTK1, 100%. The “Percent Control” value is 100% with PHKG1; 79% in the experiment with PHKG2; 12% with PIK3C2B; 78% in the experiment on PIK3C2G; 65% with PIK3CA(C420R); 44% in the experiment with PIK3CA(E542K). Besides, the “Percent Control” value with PIK3CA(E545A) was 62%; in the experiment on PIK3CA(E545K) it was 51%; in the experiment with PIK3CA(H1047L) it was 53%; in the experiment on PIK3CA(H1047Y), 56%; with PIK3CA(I800L) it was 49%; in the experiment on PIK3CA(M1043I), 52%. Moreover, the entries for the “Percent Control” value with PIK3CA(Q546K) and in the experiment with PIK3CA were 58% and 54%, respectively.

On to `Cl.O=C(O[C@H]1CN[C@H](C#Cc2cc3ncnc(Nc4ccc5c(cnn5Cc5ccccc5)c4)c3s2)C1)N1CCOCC1` [GSK200398A], for which the “Percent Control” value in the experiment with PDGFRB was 100%; with PDPK1 it was 89%; in the experiment with PFCDPK1(P.falciparum), 88%; with PFPK5(P.falciparum) it was 100%; in the experiment on PFTAIRE2, 91%; in the experiment with PFTK1, 100%. For the same compound, the “Percent Control” value in the experiment on PHKG1 is 96%; with PHKG2, 98%; in the experiment with PIK3C2B, 88%; in the experiment with PIK3C2G, 84%; in the experiment with PIK3CA(C420R), 100%; in the experiment on PIK3CA(E542K), 100%. Besides, the “Percent Control” value was 100% in the experiment on PIK3CA(E545A); 85% in the experiment with PIK3CA(E545K); 100% in the experiment with PIK3CA(H1047L); 100% in the experiment on PIK3CA(H1047Y); 83% with PIK3CA(I800L); 100% in the experiment on PIK3CA(M1043I). Further, the “Percent Control” value with PIK3CA(Q546K) was 98%; in the experiment on PIK3CA, 100%.

Consider `Cl.O=C(Nc1ccc(Oc2ccc3[nH]c(NC(=O)c4ccccc4)nc3c2)cc1)Nc1cc(C(F)(F)F)ccc1F` [GW709042A], for which the “Percent Control” value in the experiment with PDGFRB is 1.2%; with PDPK1 it was 100%; in the experiment with PFCDPK1(P.falciparum), 100%; with PFPK5(P.falciparum), 100%; in the experiment on PFTAIRE2, 100%; in the experiment on PFTK1, 97%. Also, the “Percent Control” value with PHKG1 was 100%; in the experiment with PHKG2, 100%; in the experiment with PIK3C2B, 100%; in the experiment with PIK3C2G it was 97%; in the experiment with PIK3CA(C420R), 81%; with PIK3CA(E542K) it was 100%. Also, the “Percent Control” value was 95% in the experiment on PIK3CA(E545A); 100% in the experiment with PIK3CA(E545K); 100% with PIK3CA(H1047L); 80% with PIK3CA(H1047Y); 100% in the experiment with PIK3CA(I800L); 100% in the experiment on PIK3CA(M1043I). Also, the “Percent Control” value in the experiment on PIK3CA(Q546K) and with PIK3CA was 100% throughout.

For `CN(C)CCNC(=O)Nc1ccc(N(C)c2ccnc(Nc3ccc(CS(C)(=O)=O)cc3)n2)cc1.Cl` [GW830900A], the “Percent Control” value was 0% in the experiment on PDGFRB; 83% with PDPK1; 83% in the experiment with PFCDPK1(P.falciparum); 100% with PFPK5(P.falciparum); 90% with PFTAIRE2; 100% in the experiment on PFTK1. Also, the “Percent Control” value in the experiment on PHKG1 was 92%; in the experiment with PHKG2, 100%; with PIK3C2B, 100%; in the experiment on PIK3C2G, 95%; with PIK3CA(C420R), 100%; in the experiment on PIK3CA(E542K), 84%. For the same compound, the “Percent Control” value with PIK3CA(E545A) was 100%; in the experiment on PIK3CA(E545K), 80%; in the experiment with PIK3CA(H1047L), 100%; with PIK3CA(H1047Y), 98%; in the experiment on PIK3CA(I800L) it was 86%; in the experiment on PIK3CA(M1043I) it was 92%. The “Percent Control” value was 87% with PIK3CA(Q546K) and 92% in the experiment with PIK3CA.

Take `CN(C)c1cc2c(Nc3ccc4c(cnn4Cc4ccccc4)c3)ncnc2cn1` [GW282974X]: the “Percent Control” value in the experiment with PDGFRB is 98%; in the experiment on PDPK1, 100%; in the experiment on PFCDPK1(P.falciparum), 32%; in the experiment with PFPK5(P.falciparum) it was 94%; in the experiment with PFTAIRE2 it was 79%; with PFTK1, 100%. The “Percent Control” value was 91% with PHKG1; 83% with PHKG2; 35% with PIK3C2B; 89% in the experiment on PIK3C2G; 83% in the experiment with PIK3CA(C420R); 90% with PIK3CA(E542K). The “Percent Control” value was 95% in the experiment with PIK3CA(E545A); 67% in the experiment with PIK3CA(E545K); 88% in the experiment with PIK3CA(H1047L); 70% with PIK3CA(H1047Y); 76% in the experiment with PIK3CA(I800L); 97% in the experiment on PIK3CA(M1043I). Besides, the “Percent Control” value in the experiment with PIK3CA(Q546K) is 85%; in the experiment on PIK3CA it was 89%.

`Cl.O=S1CCN(Cc2ccc(-c3ccc4ncnc(Nc5ccc(OCc6ccccc6)c(F)c5)c4c3)o2)CC1` [GW576924A]: the “Percent Control” value with PDGFRB is 100%; with PDPK1, 100%; with PFCDPK1(P.falciparum), 83%; with PFPK5(P.falciparum), 100%; with PFTAIRE2 it was 100%; with PFTK1, 100%. Further, the “Percent Control” value was 100% in the experiment on PHKG1; 100% with PHKG2; 100% in the experiment on PIK3C2B; 78% in the experiment with PIK3C2G; 100% in the experiment on PIK3CA(C420R); 100% in the experiment on PIK3CA(E542K). In addition, the “Percent Control” value was 100% in the experiment on PIK3CA(E545A); 100% with PIK3CA(E545K); 100% with PIK3CA(H1047L); 100% in the experiment on PIK3CA(H1047Y); 100% in the experiment with PIK3CA(I800L); 88% with PIK3CA(M1043I). The “Percent Control” value in the experiment with PIK3CA(Q546K) and with PIK3CA was 100% each time.

For `NS(=O)(=O)c1ccc(N/N=C2\C(=O)Nc3ccc(C(=O)NCCc4c[nH]cn4)cc32)cc1` [GW300660X], the “Percent Control” value was 100% in the experiment with PDGFRB; 97% in the experiment with PDPK1; 69% in the experiment with PFCDPK1(P.falciparum); 78% with PFPK5(P.falciparum); 100% with PFTAIRE2; 100% in the experiment on PFTK1. Besides, the “Percent Control” value in the experiment with PHKG1 was 100%; with PHKG2, 71%; with PIK3C2B it was 100%; with PIK3C2G, 86%; with PIK3CA(C420R) it was 100%; with PIK3CA(E542K), 100%. Also, the “Percent Control” value with PIK3CA(E545A) is 100%; with PIK3CA(E545K), 100%; with PIK3CA(H1047L), 98%; with PIK3CA(H1047Y) it was 100%; in the experiment with PIK3CA(I800L), 98%; in the experiment with PIK3CA(M1043I), 81%. Besides, the “Percent Control” value in the experiment with PIK3CA(Q546K) and in the experiment on PIK3CA was 100% throughout.
